Test results taken from PubChem BioAssay (NCATS).
Results filed as inconclusive are left out. Entries that show only a call come without a potency. Calls of active or inactive are those of the source. Calls follow the shape of the dose curve; as a rule, active = well fitted inhibition curve with a large enough effect; inconclusive = small, poorly fitted or top-dose-only effect; inactive = no such curve, though single readings can be large or run the other way.

Test: qHTS assay for measurement of the activity of small molecule inhibitors on Zika virus induced Caspase-3 activity in human iPSC derived neural progenitor cells (hNPCs) (AID 1224857); also: nearly all actives have a fitted effect of over 65% in size
Conditions: hNPCs ZIKV-induced caspase-3/7, Caspase-Glo luminescence, 6 h; series mostly up to 45.7 µM
Summary of the method: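 After overnight (16–20 h) culture at 350 cells/well, hNPCs get compound, then ZIKV 2 FFU/cell one hour later. Six hours on, Caspase-Glo 3/7 is added and luminescence measured.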

Compound	Potency
CCOC(=O)N1CCN([N+]([O-])=NOc2cc(ON=[N+]([O-])N3CCN(C(=O)OCC)CC3)c([N+](=O)[O-])cc2[N+](=O)[O-])CC1	inactive
CCOC(=O)[C@H](CCc1ccccc1)N[C@@H](C)C(=O)N1CCCC1C(=O)O (some centres not stated)	inactive
Cc1ccc(NC(=O)Nc2cc(C(F)(F)F)ccc2F)cc1Nc1ccc2c(c1)NC(=O)C2=Cc1ccc[nH]1	inactive
C=C[C@@H]1CN2CCC1C[C@@H]2C(O)c1ccnc2ccc(OC)cc12 (some centres not stated)	inactive
CN1CCN2c3ncccc3Cc3ccccc3C2C1 (configuration not stated)	inactive

Test: qHTS assay for measurement of the activity of small molecule inhibitors on Zika virus induced Caspase-3 activity in human astrocytoma cells (AID 1224859)
Conditions: SNB-19 ZIKV-induced caspase-3/7, luminescence, 6 h; series mostly up to 45.7 µM
Summary of the method: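 Inhibition of Zika-induced caspase-3/7 activity: SNB-19 cells, 1 h compound pretreatment, ZIKV 2 FFU/cell for 6 h at 37 C, Caspase-Glo luminescence read-out.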

Compound	Potency
Cc1cnc(CNC(=O)c2c(=O)c3ccc(N4CCCN(C)CC4)nc3n3c2sc2ccccc23)cn1	inactive
CCC[C@H](N[C@@H](C)C(=O)N1[C@@H]2CCCC[C@H]2C[C@H]1C(=O)O)C(=O)OCC	inactive
CCn1c(-c2nonc2N)nc2cncc(CNC3CCNCC3)c21	inactive
Cn1c(=O)c(-c2c(Cl)cccc2Cl)cc2cnc(Nc3cccc(C(=O)O)c3)nc21	inactive
O=C1NC(=O)C(c2cnc3ccccn23)=C1c1cn2c3c(cccc13)CN(C(=O)N1CCOCC1)CC2	inactive
Cc1c(-c2cccc3c(CCCOc4cccc5ccccc45)c(C(=O)O)n(Cc4cccnc4)c23)c(COc2ccc(N3CCN([S+](=O)([O-])N(C)C)CC3)cc2)nn1C	inactive
O=C(Nc1cccc(C(F)(F)F)c1)Nc1cc(S(=O)(=O)NC2CC2)ccc1-c1ccsc1	inactive
CC(=O)NCCC(=O)N[C@@H](CCC(N)=O)C(=O)N[C@@H](CO)C(=O)N[C@@H](CCC(N)=O)C(=O)N[C@@H](CCC(N)=O)C(=O)N[C@H](C(=O)N[C@@H](Cc1ccccc1)C(=O)N[C@]1(C)CCCCCCC=CCCC[C@@](C)(C(=O)N[C@@H](CCC(N)=O)C(=O)N[C@@H](CC(N)=O)C(N)=O)NC(=O)[C@H](CC(C)C)NC(=O)[C@H](CC(C)C)NC(=O)[C@@H](CCCNC(=N)N)NC(=O)[C@H](Cc2c[nH]c3ccccc23)NC(=O)[C@H](CC(C)C)NC(=O)[C@H](CC(N)=O)NC1=O)[C@H](C)O	inactive
C=C1c2cccc(O)c2C(O)=C2C(=O)[C@@]3(O)C(O)=C(C(N)=O)C(=O)[C@@H](N(C)C)[C@@H]3[C@@H](O)[C@H]12	inactive
C[C@@]1(c2cc(-c3cncnc3)c(F)cc2F)CCSC(N)=N1	inactive
Cc1cc(CS(=O)(=O)c2ccccc2)cc(OCc2ccc(CN3CCC[C@H]3CO)cc2)c1	inactive
O=C1Nc2ccc(I)cc2C1=Cc1cc(Br)c(O)c(Br)c1	inactive
CCc1cccc(CC)c1NC(=O)N1Cc2[nH]nc(NC(=O)c3ccc(N4CCN(C)CC4)cc3)c2C1	inactive
Nc1[nH]nc2nnc(-c3c(-c4ccccc4)nn4ccccc34)cc12	inactive
Cc1nc(NC(=O)N2CCC[C@@H]2C(N)=O)sc1-c1csc(C(C)(C)C)n1	inactive
CCCCc1ccc(NS(=O)(=O)c2ccc(C)c(C(=O)N3CCN(c4cccc(C)c4C)CC3)c2)cc1	inactive
CCNC(=O)c1noc(-c2cc(C(C)C)c(O)cc2O)c1-c1ccc(CN2CCOCC2)cc1	inactive
N#CC1(c2cccc(C(=O)Nc3cc(Oc4ccc5nc(NC(=O)C6CC6)sc5n4)ccc3F)c2Cl)CC1	inactive
CC1C(=O)OC2C(O)C34C5CC(C(C)(C)C)C36C(OC(=O)C6O)OC4(C(=O)O5)C12O (configuration not stated)	inactive

Compound	Potency
CN(C)CCOc1ccc(C(=C(CCCl)c2ccccc2)c2ccccc2)cc1	inactive
COc1ccc(-c2cc(=O)c3c(O)cc(O[C@@H]4O[C@H](CO[C@@H]5O[C@@H](C)[C@H](O)[C@@H](O)[C@@H]5O)[C@@H](O)[C@H](O)[C@@H]4O)cc3o2)cc1O	inactive
CCCCC(C)(C)[C@H](O)C=C[C@H]1[C@H](O)CC(=O)[C@H]1CC=CCCCC(=O)O	inactive
CC1(COc2ccc3c(c2)ncn3-c2ccc3cccc(N4CCC(N)CC4)c3n2)COC1	inactive
O=C(NCCCCN1CCOCC1)c1cc2ccccc2o1	inactive
CC(=O)O[C@]1(C(C)=O)CC[C@H]2[C@@H]3C=C(Cl)C4=CC(=O)[C@@H]5C[C@H]5[C@]4(C)[C@@H]3CC[C@@]21C	inactive
CCC[C@H](Nc1nc(-c2ccc(NC(=O)NCC)c(OC)c2)ncc1C)c1cccnc1	inactive
COc1cc2nc(-c3cc(F)ccc3O)nc(N[C@@H]3CNC[C@@H]3C(C)(C)O)c2cc1OC	inactive
O=C(Nc1cccc2c(=O)cc(-c3nn[nH]n3)oc12)c1ccc(OCCCCc2ccccc2)cc1	inactive
CC[C@H](C=C[C@@H](C)[C@H]1CC[C@H]2[C@@H]3CC=C4C[C@@H](O)CC[C@]4(C)[C@@H]3CC[C@]12C)C(C)C	inactive
CN1CCC(COc2cnc(-c3cccc(Cn4nc(-c5cccc(C#N)c5)ccc4=O)c3)nc2)CC1	inactive
CC(C)Oc1cc(Nc2nc(N[C@@H](C)c3ccc(F)cn3)ncc2Cl)[nH]n1	inactive
CC[C@]1(O)C[C@H]2CN(CCC3=c4ccccc4=N[C]3[C@@](C(=O)OC)(c3cc4c(cc3OC)N(C)[C@H]3[C@@](O)(C(N)=O)[C@H](O)[C@]5(CC)C=CCN6CC[C@]43[C@@H]65)C2)C1	inactive
CCOC(=O)N1CCN([N+]([O-])=NOc2cc(ON=[N+]([O-])N3CCN(C(=O)OCC)CC3)c([N+](=O)[O-])cc2[N+](=O)[O-])CC1	inactive
CCOC(=O)[C@H](CCc1ccccc1)N[C@@H](C)C(=O)N1CCCC1C(=O)O (some centres not stated)	inactive
Cc1ccc(NC(=O)Nc2cc(C(F)(F)F)ccc2F)cc1Nc1ccc2c(c1)NC(=O)C2=Cc1ccc[nH]1	inactive
C=C[C@@H]1CN2CCC1C[C@@H]2C(O)c1ccnc2ccc(OC)cc12 (some centres not stated)	inactive
CN1CCN2c3ncccc3Cc3ccccc3C2C1 (configuration not stated)	inactive
